{
  "source": "paper PMC4336329",
  "about": "(PLoS ONE, 2015)",
  "note": "The whole screen tested about 310,000 compounds, of which about 14,000 (4.5%) showed an effect of 50% or more. Effects have a minus sign here. The sample as a whole holds a higher share of strong results than the screen did.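 Also: peak tail current of the secondary pulse compared with the same well before compound.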",
  "data": [
    {"target": "human ether-à-go-go-related gene (hERG) potassium channel (human, UniProt Q12809)", "sequence (Q12809 whole entry, looked up)": "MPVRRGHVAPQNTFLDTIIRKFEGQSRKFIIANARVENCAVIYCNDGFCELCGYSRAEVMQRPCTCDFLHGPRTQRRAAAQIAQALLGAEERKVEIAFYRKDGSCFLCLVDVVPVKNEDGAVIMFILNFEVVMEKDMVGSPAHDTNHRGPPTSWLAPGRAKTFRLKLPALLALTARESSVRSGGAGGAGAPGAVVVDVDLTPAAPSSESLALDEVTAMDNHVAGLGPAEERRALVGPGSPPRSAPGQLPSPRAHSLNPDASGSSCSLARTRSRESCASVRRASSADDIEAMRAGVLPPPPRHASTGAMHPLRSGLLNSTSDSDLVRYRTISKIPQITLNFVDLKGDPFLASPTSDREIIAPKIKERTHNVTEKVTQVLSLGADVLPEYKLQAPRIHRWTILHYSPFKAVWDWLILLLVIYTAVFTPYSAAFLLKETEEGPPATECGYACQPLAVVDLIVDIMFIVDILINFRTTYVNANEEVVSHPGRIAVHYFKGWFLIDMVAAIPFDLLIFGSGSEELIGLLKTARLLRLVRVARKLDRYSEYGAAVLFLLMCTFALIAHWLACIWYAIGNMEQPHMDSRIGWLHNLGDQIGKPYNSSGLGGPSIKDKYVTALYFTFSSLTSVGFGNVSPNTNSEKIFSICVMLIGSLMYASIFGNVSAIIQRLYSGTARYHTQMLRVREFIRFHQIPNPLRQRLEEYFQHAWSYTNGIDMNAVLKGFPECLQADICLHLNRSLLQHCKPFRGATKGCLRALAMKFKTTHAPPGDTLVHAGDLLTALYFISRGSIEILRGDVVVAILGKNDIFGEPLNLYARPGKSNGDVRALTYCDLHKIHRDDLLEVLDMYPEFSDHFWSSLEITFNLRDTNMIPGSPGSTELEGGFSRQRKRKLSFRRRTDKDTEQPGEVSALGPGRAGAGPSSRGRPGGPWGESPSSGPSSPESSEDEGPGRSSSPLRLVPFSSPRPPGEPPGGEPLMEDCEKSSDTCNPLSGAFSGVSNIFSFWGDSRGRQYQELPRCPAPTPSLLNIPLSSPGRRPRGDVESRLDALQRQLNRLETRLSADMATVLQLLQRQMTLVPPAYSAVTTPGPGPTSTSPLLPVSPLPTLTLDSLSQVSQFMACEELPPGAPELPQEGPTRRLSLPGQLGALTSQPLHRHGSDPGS", "assay": "primary screen, population patch clamp on CHO cells stably expressing hERG; higher = less effect of the substance", "units": {"hERG current change (%, negative = inhibition) at 10uM": "%"}, "values": [
      {"smiles": "N=c1c2c3c(sc2ncn1CCN1CCOCC1)CCCCC3", "hERG current change (%, negative = inhibition) at 10uM": -42.9},
      {"smiles": "Cc1cc(N2CCN(S(=O)(=O)c3ccccc3)CC2)c2ccccc2n1", "hERG current change (%, negative = inhibition) at 10uM": -73.3},
      {"smiles": "CCN(CC)S(=O)(=O)c1ccc(OC)c(NC(=O)CCS(=O)(=O)Cc2ccccc2)c1", "hERG current change (%, negative = inhibition) at 10uM": -28},
      {"smiles": "COc1ccccc1N1CCN(Cc2cn[nH]c2-c2ccc(F)cc2)CC1", "hERG current change (%, negative = inhibition) at 10uM": -55.3},
      {"smiles": "COc1cc(CN2CCC(n3nccc3NC(=O)c3ccccc3OC)CC2)ccc1F", "hERG current change (%, negative = inhibition) at 10uM": -76.7},
      {"smiles": "O=C(c1ccc(Cl)c(S(=O)(=O)N2CCCC2)c1)N1CCCC(C(F)(F)F)C1", "note": "(stereo not drawn)", "hERG current change (%, negative = inhibition) at 10uM": -18.1},
      {"smiles": "CC(C)C[C@H]1CN=C(Nc2ccccc2)N1CC(C)C", "hERG current change (%, negative = inhibition) at 10uM": -3.04},
      {"smiles": "Cl.OC(COc1ccccc1)CN1C2=NCCCN2c2ccccc21", "note": "(stereo not drawn)", "hERG current change (%, negative = inhibition) at 10uM": -67},
      {"smiles": "Cc1ccc(CNC(=O)c2cc3c(s2)CN(Cc2ccccc2)C3)cc1.Cl", "hERG current change (%, negative = inhibition) at 10uM": 3.85},
      {"smiles": "COc1cc(CN2CCCC(C(=O)c3ccc4c5c(cccc35)CC4)C2)cc(OC)c1O", "note": "(stereo not drawn)", "hERG current change (%, negative = inhibition) at 10uM": -53},
      {"smiles": "Nc1nc(SCCO)[nH]c(=O)c1NC(=O)c1ccc(Br)o1", "hERG current change (%, negative = inhibition) at 10uM": 23.8},
      {"smiles": "O=C(Nc1cnn(Cc2ccc(Cl)cc2)c1)c1ccc([N+](=O)[O-])cc1", "hERG current change (%, negative = inhibition) at 10uM": -31.4},
      {"smiles": "CCn1c(=O)c(C(=O)NCCNCCO)c(O)c2ccccc21.Cl", "hERG current change (%, negative = inhibition) at 10uM": 5.89},
      {"smiles": "COc1ccc(C(=O)CCN2CCCCCC2)cc1.Cl", "hERG current change (%, negative = inhibition) at 10uM": -20},
      {"smiles": "CNC(=S)N/N=C/c1cn(Cc2ccc(F)cc2)c2ccccc12", "hERG current change (%, negative = inhibition) at 10uM": -4.59},
      {"smiles": "COc1cc(CC(C#N)(CO)c2nc3ccccc3[nH]2)ccc1OC(F)F", "note": "(stereo not drawn)", "hERG current change (%, negative = inhibition) at 10uM": -18.9},
      {"smiles": "O=C(Cn1ccc2ccccc2c1=O)N1CCN(Cc2ccc3c(c2)OCO3)CC1", "hERG current change (%, negative = inhibition) at 10uM": -14.8},
      {"smiles": "COC(=O)C1=C(N)Oc2cc(C)n(CCCn3ccnc3)c(=O)c2C1c1cccc(Cl)c1", "note": "(stereo not drawn)", "hERG current change (%, negative = inhibition) at 10uM": -69.7},
      {"smiles": "Cc1ccc(N=C(NO)c2nonc2N)cc1", "hERG current change (%, negative = inhibition) at 10uM": 10.1},
      {"smiles": "O=C(O)C(=O)O.O=C(c1ccc(F)cc1)N1CCN(C2CCCCC2)CC1", "hERG current change (%, negative = inhibition) at 10uM": -62.1},
      {"smiles": "COC(=O)c1ccc(NC(=O)CSc2nnc(C3CC3)n2C)cc1", "hERG current change (%, negative = inhibition) at 10uM": -4.59},
      {"smiles": "COc1ccc(C(=O)N2CCCCC2)cc1S(=O)(=O)Nc1cccc(C(=O)O)c1", "hERG current change (%, negative = inhibition) at 10uM": 6.94},
      {"smiles": "O=C(O)c1ccc(N/N=C/c2ccc(OC(=O)c3ccccc3Cl)cc2)cc1", "hERG current change (%, negative = inhibition) at 10uM": -56},
      {"smiles": "COc1ccc(-c2nnc(NC(=O)c3ccc([N+](=O)[O-])o3)o2)c(OC)c1", "hERG current change (%, negative = inhibition) at 10uM": 19.2},
      {"smiles": "CC(Nc1nc(-c2ccccc2O)nc2ccccc12)c1ccccc1", "note": "(stereo not drawn)", "hERG current change (%, negative = inhibition) at 10uM": 5.73},
      {"smiles": "O=C(Nc1ccccc1)N1CCN(Cc2ccccc2)CC1.O=C(O)C(=O)O", "hERG current change (%, negative = inhibition) at 10uM": 11.9},
      {"smiles": "O=C(c1ccc(Cl)cc1)c1ccc(OCC(O)CN2CCOCC2)cc1", "note": "(stereo not drawn)", "hERG current change (%, negative = inhibition) at 10uM": -19.7},
      {"smiles": "Cc1cccc(C(=O)Oc2ccc(/C=N/NC(=O)c3ccncc3)cc2)c1", "hERG current change (%, negative = inhibition) at 10uM": 3.1},
      {"smiles": "CCN(CC(=O)NCc1cccs1)C(=O)CCC(=O)c1ccc(F)cc1", "hERG current change (%, negative = inhibition) at 10uM": -49.7},
      {"smiles": "O=C(CCCc1ccccc1)Nc1ccnn1C1CCN(Cc2ccccc2F)CC1", "hERG current change (%, negative = inhibition) at 10uM": -49},
      {"smiles": "CC1c2ccccc2SC(CCCN(C)C)c2ccccc21.O=C(O)/C=C\\C(=O)O", "note": "(stereo not drawn)", "hERG current change (%, negative = inhibition) at 10uM": -19.2},
      {"smiles": "CCn1cc([N+](=O)[O-])c(C(=O)Nc2ccc3c(c2)OCCO3)n1", "hERG current change (%, negative = inhibition) at 10uM": -9.69},
      {"smiles": "CN(Cc1ccccn1)C(=O)C1CCC(=O)N(CCc2ccc(Cl)cc2)C1", "note": "(stereo not drawn)", "hERG current change (%, negative = inhibition) at 10uM": -53.1},
      {"smiles": "Cc1cccc(-c2ncc(CN3CCCC(CO)(Cc4ccccc4C)C3)cn2)c1", "note": "(stereo not drawn)", "hERG current change (%, negative = inhibition) at 10uM": -11.4},
      {"smiles": "COc1ccccc1C1C(C#N)=C(N)Oc2c1c(-c1ccccc1)nn2-c1ccccc1", "note": "(stereo not drawn)", "hERG current change (%, negative = inhibition) at 10uM": 0.699},
      {"smiles": "O=C(NCC1CCCO1)/C(=C\\c1cccc([N+](=O)[O-])c1)NC(=O)c1ccccc1", "note": "(stereo not drawn)", "hERG current change (%, negative = inhibition) at 10uM": -33},
      {"smiles": "CCc1ccc2[nH]c(=O)c(CN(CCN3CCOCC3)C(=O)Nc3ccccc3F)cc2c1", "hERG current change (%, negative = inhibition) at 10uM": -23.1},
      {"smiles": "COc1cc(OC)cc(C(=O)N[C@H](C(=O)OCC(=O)Nc2ccc(F)c(F)c2)C(C)C)c1", "hERG current change (%, negative = inhibition) at 10uM": -8.85},
      {"smiles": "Cc1cc(C)nc(SCc2ccc(C(=O)N/N=C/c3cccnc3)cc2)n1", "hERG current change (%, negative = inhibition) at 10uM": -17.3},
      {"smiles": "COc1cccc(CC2(CO)CCCN(Cc3ccc4c(c3)OCCO4)C2)c1", "note": "(stereo not drawn)", "hERG current change (%, negative = inhibition) at 10uM": -58.5},
      {"smiles": "CCOC(=O)c1[nH]cnc1C(=O)Nc1ccc([N+](=O)[O-])cc1", "hERG current change (%, negative = inhibition) at 10uM": 4.57},
      {"smiles": "CC1CN(c2nc3c(c(=O)n(Cc4ccc(Cl)c(Cl)c4)c(=O)n3C)n2C)CC(C)O1", "note": "(stereo not drawn)", "hERG current change (%, negative = inhibition) at 10uM": -35.7},
      {"smiles": "CCn1cc(S(=O)(=O)N2CCCC2)cn1", "hERG current change (%, negative = inhibition) at 10uM": 8.1},
      {"smiles": "CC1(C)Cc2c(sc(NC(=O)COc3ccc(Cl)cc3)c2C(N)=O)C(C)(C)N1", "hERG current change (%, negative = inhibition) at 10uM": 0.951},
      {"smiles": "OC1(Cc2cc(-c3ccccc3)no2)CCN(CCCc2ccccc2)CC1", "hERG current change (%, negative = inhibition) at 10uM": -77},
      {"smiles": "COC(=O)COc1ccc(/C=C2\\SC(=O)N(CC(=O)Nc3ccccc3F)C2=O)cc1", "hERG current change (%, negative = inhibition) at 10uM": 14},
      {"smiles": "O=C(NNS(=O)(=O)c1ccccc1)C(O)(c1ccccc1)c1ccccc1", "hERG current change (%, negative = inhibition) at 10uM": 7.23},
      {"smiles": "CCOc1ccc(N(C(=O)/C=C/C(=O)Nc2cc(C)on2)C(C(=O)NC2CCCC2)c2ccccc2C)cc1", "note": "(stereo not drawn)", "hERG current change (%, negative = inhibition) at 10uM": -6.96},
      {"smiles": "N#C/C(=N\\O)c1nc(-c2ccccc2)cs1", "hERG current change (%, negative = inhibition) at 10uM": 15.9},
      {"smiles": "CCCn1ncc(CN2CCC(n3nccc3NC(=O)CCc3ccccc3)CC2)c1C", "hERG current change (%, negative = inhibition) at 10uM": -26.2},
      {"smiles": "O=C(Nc1cc(C(F)(F)F)ccc1-n1cnc2ccccc21)c1ccccc1", "hERG current change (%, negative = inhibition) at 10uM": -32},
      {"smiles": "CC1=C(C(=O)OCc2ccccc2)C(c2ccc(C)o2)C2=C(CCCC2=O)N1", "note": "(stereo not drawn)", "hERG current change (%, negative = inhibition) at 10uM": -23.7},
      {"smiles": "C/C(=N\\Nc1ccc([N+](=O)[O-])cc1)c1ccc(N2CCOCC2)cc1", "hERG current change (%, negative = inhibition) at 10uM": 4.46},
      {"smiles": "Cc1ccc2nc(SCC(=O)Nc3ccc4c(c3)CCC4)[nH]c2c1", "hERG current change (%, negative = inhibition) at 10uM": 8.84},
      {"smiles": "O=C(c1ccc(-c2ccc(Cl)cc2)o1)N1CCN(c2ccc([N+](=O)[O-])cc2Cl)CC1", "hERG current change (%, negative = inhibition) at 10uM": 3.9},
      {"smiles": "CC(=O)C[C@@H](O)CC(=O)[C@H]1OC(=O)CCCCCCc2ccccc21", "hERG current change (%, negative = inhibition) at 10uM": -2.65},
      {"smiles": "CCOc1ccc(C(=O)CN2CCN(S(=O)(=O)c3ccc(Cl)cc3)CC2)cc1", "hERG current change (%, negative = inhibition) at 10uM": -40.2}
    ]}
  ]
}
